Test results: ChEMBL document CHEMBL1201862, “PubChem BioAssay data set” (2004)
About 4,000 (7.4%) of roughly 54,000 sequences were called active. Cut-off read from the data, not from the text of the source: active = GI50 up to about 1.1 µM and inactive = higher. A selection follows. Entries with a potency or affinity are not part of this list.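 The compound was tested at five concentrations on cells cultured in 96-well plates, with a 48-hour exposure period. GI50 = concentration required for 50% inhibition of growth.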

Each substance was assayed on SNB-75 (assay: NCI tumour cell line growth inhibition, 48 h).
For “[Bis(aminomethyl)pentamethylenesilane]tetrachloropaltinum(IV), CHEMBL2146204”, the GI50 was 2.64 µM. With “[Bis(aminomethyl)diethylsilane]tetrachloroplatinum(IV), CHEMBL2146203” the GI50 was 3.8 µM. With CISPLATIN, CHEMBL11359 the GI50 was 2.84 µM. “mu-(1,7-nanodiamine-N,N')bis-(cis-aminedichloroplatimum (II)), CHEMBL2146215” showed a GI50 of 12.4 µM. In the case of “cis-Bis[[(trimethylsilyl)methyl]amino]tetrachloroplatinum(IV), CHEMBL2146191”, the GI50 is reported as 15 µM. With “[Bis(aminomethyl)ethylmethylsilane]tetrachloroplatinum(IV), CHEMBL2146192” the GI50 was 3.53 µM. “[Bis(aminomethyl)dimethylsilane]tetrachloroplatinum(IV), CHEMBL2146190” gave a GI50 of 11.5 µM. “[Bis(aminomethyl)pentamethylenesilane]dichloropaltinum(II), CHEMBL2146202” gave a GI50 of 2.9 µM. “[Bis(aminomethyl)tetramethylenesilane]dichloropaltinum(II), CHEMBL2146205” showed a GI50 of 29.5 µM. Work on “[Bis(aminomethyl)dimethylsilane]dichloroplatinum (II), CHEMBL2146201” yielded a GI50 of 9.23 µM. “[Bis(aminomethyl)tetramethylenesilane]tetrachloropaltinum(IV), CHEMBL2146189” gave a GI50 of 5.7 µM.
